Most compounds without a hit are left out; they make up all but 1.8% or so of the library.
LANA-H2B inh = blocks KSHV LANA binding to histone H2A/H2B; Q9QR71; cell-free LANA-H2A/H2B peptide, fluorescence polarization; AID 2629; actives 0.6% (n = 320,000); inhibition, % (concentration not given with the values); in the data active = inhibition mostly above about 10%, no sharp cut-off; inactive = mostly below about 6.7%
DSG3 Ab inh = human desmoglein-3 autoantibody binding inhibition | actives 0.48% (n = 310,000) | binding (percent of control), % at 10 µM | DSG3-coupled beads, scFv-anti-DSG3-GFP binding, flow cytometry; active compounds read low;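 active = binding more than 3 SD below its plate's average and above zero; inconclusive = below that plate limit but binding exactly zero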;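 also: hits lower antibody fragment binding to DSG3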
PKD1 inh = PKD1 (human) kinase inhibition; PKD1 kinase fluorescence polarization assay; inhibition, % (concentration not given with the values); actives 0.056% (n = 200,000); AID 797
Target sequence (Q15139 whole entry, looked up): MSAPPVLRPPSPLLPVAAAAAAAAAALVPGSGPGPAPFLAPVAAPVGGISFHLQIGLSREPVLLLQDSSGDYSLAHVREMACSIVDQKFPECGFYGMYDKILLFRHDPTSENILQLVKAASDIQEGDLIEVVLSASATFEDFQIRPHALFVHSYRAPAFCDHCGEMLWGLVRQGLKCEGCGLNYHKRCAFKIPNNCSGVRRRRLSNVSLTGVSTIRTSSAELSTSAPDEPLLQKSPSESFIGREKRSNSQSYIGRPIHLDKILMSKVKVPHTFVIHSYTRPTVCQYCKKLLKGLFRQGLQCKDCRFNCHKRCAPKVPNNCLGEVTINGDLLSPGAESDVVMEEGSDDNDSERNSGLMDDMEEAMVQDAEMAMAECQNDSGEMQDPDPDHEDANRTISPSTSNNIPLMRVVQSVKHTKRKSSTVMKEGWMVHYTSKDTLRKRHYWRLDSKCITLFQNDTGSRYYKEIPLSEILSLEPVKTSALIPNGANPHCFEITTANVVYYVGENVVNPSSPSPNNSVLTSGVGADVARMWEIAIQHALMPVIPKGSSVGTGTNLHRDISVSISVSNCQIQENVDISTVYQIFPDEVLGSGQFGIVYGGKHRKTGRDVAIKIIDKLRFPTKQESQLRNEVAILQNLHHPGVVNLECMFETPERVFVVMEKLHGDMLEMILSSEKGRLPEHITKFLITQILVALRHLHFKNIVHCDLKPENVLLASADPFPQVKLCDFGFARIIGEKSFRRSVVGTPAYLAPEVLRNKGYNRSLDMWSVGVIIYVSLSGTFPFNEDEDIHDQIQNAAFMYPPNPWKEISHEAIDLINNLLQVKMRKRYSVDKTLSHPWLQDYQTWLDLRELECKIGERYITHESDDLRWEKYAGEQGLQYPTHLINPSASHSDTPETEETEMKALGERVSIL
VLA-4 inh = inhibition in a human VLA-4 binding assay | VLA-4 expressing cells, ligand binding flow cytometry | inhibition, % (about 7 µM as worked out from the volumes in the protocol) | actives 0.2% (n = 330,000)
HDAC3 inhib = blocks human histone deacetylase 3 | O15379 | recombinant HDAC3, fluorogenic peptide/trypsin coupled, fluorescence | inhibition, % at 8.3 µM | actives 0.15% (n = 320,000); in the data active = inhibition above about 26%, passing the limit was not always enough; inconclusive = no clear call, values can overlap the other calls
GRK2 aptamer HTS = human GRK2 inhibition via aptamer displacement; AID 488847; actives 0.59% (n = 330,000); bead flow cytometry, FAM-aptamer displacement from GRK2; inhibition of aptamer binding, % at 10 µM;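 active = inhibition of aptamer binding above 40%, roughly 3 SD of noise, on plates passing a quality check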;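 also: median bead fluorescence of bound FAM aptamer so fluorescent compounds give negative values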
Numbers stand for hits; n = inactive; u = inconclusive; x = no result shown; ! = not active in a repeat. Rule as the data show it, unless noted: active = inhibition above about 50%; inactive = the rest.

SMILES	LANA-H2B inh	DSG3 Ab inh	PKD1 inh	VLA-4 inh	HDAC3 inhib	GRK2 aptamer HTS
COc1ccccc1-c1sc2ccccc2c1-c1ccc2c(c1)OCCO2	n	n	x	n	n	n
C=CC[C@H](CC(=O)NCCO)C(=O)NCCOC(=O)[C@@H](CC=C)CC(=O)OC(C)(C)C	n	n	x	n	n	n
CCN(CC(=O)Nc1ccccc1C(F)(F)F)C(=O)c1ccccc1SCC(=O)N1CCCC1	35	n	x	n	n	n
COC(=O)c1ccc(C2C(Oc3ccccc3)C(=O)N2CCc2ccc(F)cc2)cc1 (centres undefined)	n	n	n	n	n	n
C/C(=N\NC(=S)NCc1ccccc1)c1ccc2ccccc2c1	n	n	n	n	n	98
O=C(c1ccc(-c2ccccc2)c(F)c1)C1CCCN(C(=O)c2cncs2)C1 (centres undefined)	14	n	n	n	n	n
C#CCOCCOCCOCCNc1nc(N2CCN(C(=O)CCCCCCCCCCNC(=O)[C@@H](CCSC)n3cc(CCO)nn3)CC2)nc(N2CCN(C(=O)CCCCCCCCCCNC(=O)[C@H](CCCN=C(N)N)n3cc(C[C@@H](C)CC)nn3)CC2)n1	n	n	x	n	69	n
O=c1c2cc(F)ccc2sn1-c1ccc(F)cc1	n	49	x	n	u	n
Cc1noc(C)c1NC(=O)N(C)C[C@@H]1Oc2ncc(Br)cc2C(=O)N([C@@H](C)CO)C[C@@H]1C	x	n	x	x	x	x
CCOc1ccc(NC(=O)c2ccc3c(c2)S(=O)(=O)N=C2CCCCCN23)cc1	x	78	x	x	x	x
Cc1cnc(C(=O)OC(C)C(=O)NCc2ccccc2)cn1 (centres undefined)	n	n	x	n	n	n
O=C(CCCOc1ccccc1)N1CCN(C(=O)c2ccco2)CC1	n	n	n	n	n	n
CSC[C@H](NC(=O)COc1cc2c(c3oc(=O)c(C)c(C)c13)CCC(C)(C)O2)C(=O)O	n	n	x	n	n	n
CCN(C(=O)COC(=O)CCCc1c[nH]c2ccccc12)c1c(N)n(Cc2ccccc2)c(=O)[nH]c1=O	x	n	x	x	x	x
COc1ccc(-c2csc3ncn(CC(=O)N4CCOCC4)c(=O)c23)cc1	16	n	n	n	n	n
O=C(c1ccc([N+](=O)[O-])cc1)N1CCN(C(=O)c2ccco2)CC1	n	n	n	n	n	n
COc1ccc(NC(=O)CN(C)C(=O)C(Sc2ccccc2)c2ccccc2)cc1 (centres undefined)	60	n	x	n	n	n
COc1cc2c(cc1NC(=O)COC(=O)[C@@H](NC(=O)c1ccccc1)C(C)C)oc1ccccc12	25	n	n	n	n	n
C[C@H](CO)N1C[C@H](C)[C@@H](CN(C)Cc2ccc(Cl)c(Cl)c2)Oc2c(NS(=O)(=O)c3cn(C)cn3)cccc2C1=O	n	n	x	n	n	n
O=C(CCN1CCCO1)N1CCCC(N2CCN(c3ccccc3F)CC2)C1 (centres undefined)	n	n	x	n	n	n
CC(NC(=O)C1CCN(C(=O)[C@@H]2Cc3ccccc3CN2)CC1)c1ccccc1 (some centres undefined)	n	n	x	n	n	n
O=C1C=CC(=O)N1c1ccc(OC(F)F)cc1	n	62	n	n	n	n
O=C(CCCN1CCC(O)(c2ccc(Br)cc2)CC1)c1ccc(F)cc1	n	n	x	n	n	n
CCOC(=O)CCCCC(=O)c1[nH]c(=O)[nH]c1C[n+]1ccccc1	17	x	n	n	n	n
CCCC(=O)O[C@]1(C(=O)COC(C)=O)CC[C@H]2[C@@H]3C[C@H](F)C4=CC(=O)C=C[C@]4(C)[C@@]3(F)[C@@H](O)C[C@@]21C	22!	n	n	n	n	n
SMILES	LANA-H2B inh	DSG3 Ab inh	PKD1 inh	VLA-4 inh	HDAC3 inhib	GRK2 aptamer HTS
O=c1c(/C=C(\O)c2ccc(F)cc2)nc2ccccc2n1-c1ccccc1	-3.4	n	n	n	n	n
O=C(Cn1cncc1-c1ccc([N+](=O)[O-])cc1)Nc1ccccc1F	n	n	n	n	n	n
CCCCC(CC)c1nnc(NC(=O)c2cccs2)s1 (centres undefined)	x	n	n	x	x	x
O=C(NCc1ccncc1)C(=O)NCc1ccncc1	n	n	n	n	n	n
COc1cccc(CN2CC(C(=O)N(C)Cc3ccc(C)cc3)CCC2=O)c1 (centres undefined)	14	n	x	n	n	n
Cc1ccc(C)c(NC(=O)CCC(=O)N/N=C/c2cc([N+](=O)[O-])ccc2O)c1	n	n	n	n	n	n
O=C(/C=C/c1cccs1)Nc1nncs1	15	n	x	n	n	n
C=CCNC(=O)CN1N=C(c2ccc(C)cc2)CCC1=O	n	n	x	n	n	n
COc1ccc(Cl)cc1NC(=O)CN(C)C(=O)C12CC3CC(CC(Cl)(C3)C1)C2	n	n	x	n	n	n
COc1ccc(C=NNc2ccc(S(=O)(=O)Nc3ccccc3C(=O)O)cc2[N+](=O)[O-])c(OC)c1	n	u	x	n	n	n
C=CCN1C(=O)c2ccc(C(=O)N(CC(C)C)c3c(N)n(CCCC)c(=O)[nH]c3=O)cc2C1=O	n	76	x	n	n	n
O=C(CN(C(=O)c1csnn1)c1cccc2ccccc12)NCc1ccc(F)cc1	20	n	x	n	n	n
Cc1ccc(N=c2ssnc2Cl)cc1	n	x	n	n	n	n
Cc1ccc(OCC(=O)N(C)CC(=O)Nc2ccc(F)cc2)c([N+](=O)[O-])n1	n	n	n	n	n	n
CCCc1cc(=O)[nH]c(SCC(=O)N2CCN(S(=O)(=O)c3ccc4ccccc4c3)CC2)n1	n	-2.3	n	x	n	n
COc1cccc(-c2nc3n(n2)C(c2ccc4c(c2)OCO4)C(C(N)=O)=C(C)N3)c1 (centres undefined)	n	n	n	n	56	n
Cc1ccc(/C=C/C(=O)OCC(=O)N(CC(C)C)c2c(N)n(Cc3ccccc3)c(=O)[nH]c2=O)o1	n	92	x	n	n	n
CC(Oc1ccc(Cl)cc1)C(=O)Nc1nccs1 (centres undefined)	21	n	n	n	n	n
O=C(CSc1ncn[nH]1)CSc1ncn[nH]1	n	n	n	n	37	n
COC(=O)c1cc(NC(=O)c2ccccc2F)cc(C(=O)OC)c1	22.2	n	n	n	n	n
c1ccc2sc(SN3CCOCC3)nc2c1	n	80	n	n	n	n
CC(C)OC(=O)CC(=O)CSc1nc2c(cc1C#N)CCCCC2	n	x	n	n	n	n
Cc1cc2nc(-c3ccc[nH]c3=O)n(Cc3ccccc3F)c2cc1C	n	n	x	n	n	n
CCOC(=O)[C@@H]1[C@H]2COc3cc(OC)ccc3[C@H]2N2C(=O)N(c3ccc(C)cc3)C(=O)[C@]12C	n	n	x	n	n	n
O=C(O)C1Nc2c(O)cccc2C2C=CCC12 (centres undefined)	n	83	n	n	n	n
COC(=O)c1ccc(CSc2ccc3nnc(-c4ccc(F)cc4)n3n2)o1	n	n	n	n	n	n
C/C(=N\Nc1ccc(S(=O)(=O)Nc2ccccc2)cc1[N+](=O)[O-])c1ccc(N2CCOCC2)cc1	n	76	n	n	n	n
Cc1ccc(-c2nc(-c3ccncc3)no2)cc1	n	n	x	n	n	n

Screens deposited in PubChem by several laboratories.
